In PubChem BioAssay AID1035 (National Center for Advancing Translational Sciences (NCATS), 2008) one finds remaining HDAC activity data, which are given here for 13 compounds.

A number with no mark means an inactive call. Activity calls are given as the source filed them. No rule for the calls is given here.

The nature of this assay: HDAC Secondary Assay for qHTS Assay for Epigenetic Modulators. The settings on record: HeLa nuclear extract HDAC activity, fluorogenic substrate, 20 min; at 48 µM; hits give low values. From the text:
NIH Molecular Libraries Screening Centers Network [MLSCN] NIH Chemical Genomics Center [NCGC] MLSCN Grant: 1 X01 MH079860-01 Assay Provider: Elisabeth D. Martinez, University of Texas SW Medical Center NCGC Assay Overview: This secondary assay characterizes selected actives identified in the qHTS of the Locus Derepression (LDR) assay (PubChem AID 597). The LDR assay detects the derepression of a GFP reporter that is stably integrated in a region of the genome of murine c127i mammary cells that is presumably silenced. Compounds that cause derepression of the locus to express GFP are identified by enumerating GFP positive cells using a laser-scanning microplate cytometer. Selected LDR actives were assayed for inhibition of histone deacetylase (HDAC) activity in HeLa nuclear extracts using a HDAC fluorometric kit (AK-500, Biomol International LP). This assay uses a substrate containing an acetylated lysine side chain that is deacetylated by HDAC enzymatic activity to generate a fluorophore.
NCGC Assay Protocol Summary HeLa nuclear extracts and acetylated profluorescent substrate were incubated with vehicle, 0.5 uM TSA, or 48 uM indicated LDR compound for 20 min at ambient temperature and fluorescence was measured. Background-subtracted activity was expressed as a percent of uninhibited extract. Tests were performed in 25 uL volume in 384-well black plates using the HDAC assay kit AK-500 (Biomol International LP). For further details, see R.L. Johnson, W. Huang, A. Jadhav, C.P. Austin, J. Inglese, E.D. Martinez, A Quantitative High-Throughput Screen Identifies Potential Epigenetic Modulators of Gene Expression, Analytical Biochemistry (2007), doi: 10.1016/j.ab.2007.12.028
Background: qHTS replaces the single test concentration by a dilution series.
Consider `CN(C)C(=O)CSc1cccc2cccnc12`, for which the remaining HDAC activity was 111%. Regarding `O=C(CSc1cccc2cccnc12)NCc1ccccc1`, the remaining HDAC activity is 96%. The result for `CN1CCN(Cc2cc(Cl)c3cccnc3c2O)CC1` reads 109%; that for `CC(C)C(=O)NC(c1ccco1)c1ccc2cccnc2c1O` (stereo not drawn), 108%; that for `CC(C)C(=O)NC(c1ccco1)c1cc([N+](=O)[O-])c2cccnc2c1O` (stereo not drawn), 112%.

For `CCN(CC)c1ccc2cc(-c3nc4ccccc4[nH]3)c(=O)oc2c1`, the remaining HDAC activity was 112%. As for `O=C(CSc1cccc2cccnc12)N1CCCC1`, the remaining HDAC activity was 120%. The result for `CC(C)C(=O)NC(c1ccc(N(C)C)cc1)c1ccc2cccnc2c1O` (stereo not drawn) reads 99%; that for `CN1C(=S)SC(c2ccccc2)N(C)C1c1ccccc1` (stereo not drawn), 107%. In the case of `COc1ccc(C(NC(=O)C(C)C)c2ccc3cccnc3c2O)cc1` (stereo not drawn) it was 106%; in that of `O=Nc1ccc(O)c2ncccc12`, 84%; in that of `CC(/C=C/C(=O)NO)=C\[C@@H](C)C(=O)c1ccc(N(C)C)cc1`, 1% (active). For `CCN1CSC(=S)N(CC)C1`, the remaining HDAC activity was 103%.
